In PubChem BioAssay AID1159580 (chemical genetic matrix, 2015):
Among all 5,500 compounds or so, about 2,000 (36%) were called active. Inconclusive results (about 18%) are left out. Some of the results follow. A number with no mark means an inactive call. Cut-off read from the data, not from the text of the source: active = normalized growth mostly below about 0.91 (no sharp cut-off); inconclusive = no clear call, values can overlap the other calls; inactive = mostly above about 0.92.

Test: chemical genetic growth profiling, strain panel (AID 1159580);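 note: tested at 20 µM; growth read once vehicle control cultures reached saturation at 30 °C; 1 = growth at the plate median or of vehicle wells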
Settings: growth OD
[1] = S. cerevisiae deletion strains, locus YDL101C, strain DUN1, stronger effect = lower value
[2] = S. cerevisiae deletion strains, locus YHR030C, strain SLT2, stronger effect = lower value

Nc1ccccc1C(=O)Nc1cc(C(F)(F)F)cc(C(F)(F)F)c1
normalized growth (S. cerevisiae deletion strains, locus YAR019C, strain CDC15, stronger effect = lower value): 0.957 | normalized growth (S. cerevisiae deletion strains, locus YBL105C, strain PKC1, stronger effect = lower value): 0.973 | normalized growth (S. cerevisiae deletion strains, locus YBR135W, strain CKS1, stronger effect = lower value): 0.985 | normalized growth (S. cerevisiae deletion strains, locus YBR136W, strain MEC1, stronger effect = lower value): 0.946 | normalized growth (S. cerevisiae deletion strains, locus YBR160W, strain CDC28, stronger effect = lower value): 0.982 | normalized growth (S. cerevisiae deletion strains, locus YDL017W, strain CDC7, stronger effect = lower value): 0.978 | normalized growth (S. cerevisiae deletion strains, locus YDL028C, strain MPS1, stronger effect = lower value): 0.943 | normalized growth [1]: 0.937 | normalized growth (S. cerevisiae deletion strains, locus YDL108W, strain KIN28, stronger effect = lower value): 0.969 | normalized growth (S. cerevisiae deletion strains, locus YDL132W, strain cdc53, stronger effect = lower value): 0.967 | normalized growth (S. cerevisiae deletion strains, locus YDL214C, strain PRR2, stronger effect = lower value): 1 | normalized growth (S. cerevisiae deletion strains, locus YDR052C, strain DBF4, stronger effect = lower value): 0.97 | normalized growth (S. cerevisiae deletion strains, locus YDR054C, strain cdc34, stronger effect = lower value): 0.96 | normalized growth (S. cerevisiae deletion strains, locus YDR226W, strain ADK1, stronger effect = lower value): 0.976 | normalized growth (S. cerevisiae deletion strains, locus YDR477W, strain SNF1, stronger effect = lower value): 0.992 | normalized growth (S. cerevisiae deletion strains, locus YER123W, strain YCK3, stronger effect = lower value): 0.957 | normalized growth (S. cerevisiae deletion strains, locus YER133W, strain GLC7, stronger effect = lower value): 1.01 | normalized growth (S. cerevisiae deletion strains, locus YFL009W, strain cdc4, stronger effect = lower value): 0.968 | normalized growth (S. cerevisiae deletion strains, locus YFL029C, strain CAK1, stronger effect = lower value): 0.944 | normalized growth (S. cerevisiae deletion strains, locus YFR003C, strain YPI1, stronger effect = lower value): 0.984 | normalized growth (S. cerevisiae deletion strains, locus YFR019W, strain FAB1, stronger effect = lower value): 0.986 | normalized growth (S. cerevisiae deletion strains, locus YFR028C, strain CDC14, stronger effect = lower value): 0.974 | normalized growth (S. cerevisiae deletion strains, locus YGR040W, strain KSS1, stronger effect = lower value): 1.01 | normalized growth (S. cerevisiae deletion strains, locus YGR052W, strain FMP48, stronger effect = lower value): 0.921 | normalized growth (S. cerevisiae deletion strains, locus YGR092W, strain DBF2, stronger effect = lower value): 0.961 | normalized growth [2]: 0.855 | normalized growth (S. cerevisiae deletion strains, locus YHR079C, strain IRE1, stronger effect = lower value): 0.836 | normalized growth (S. cerevisiae deletion strains, locus YHR082C, strain KSP1, stronger effect = lower value): 0.851 | normalized growth (S. cerevisiae deletion strains, locus YHR205W, strain SCH9, stronger effect = lower value): 0.816 | normalized growth (S. cerevisiae deletion strains, locus YIL147C, strain SLN1, stronger effect = lower value): 0.946 | normalized growth (S. cerevisiae deletion strains, locus YJL095W, strain BCK1, stronger effect = lower value): 0.844 | normalized growth (S. cerevisiae deletion strains, locus YJL128C, strain PBS2, stronger effect = lower value): 0.914 | normalized growth (S. cerevisiae deletion strains, locus YJL157C, strain FAR1, stronger effect = lower value): 1.01 | normalized growth (S. cerevisiae deletion strains, locus YJR016C, strain ILV3, stronger effect = lower value): 0.943 | normalized growth (S. cerevisiae deletion strains, locus YJR066W, strain TOR1 (second series), stronger effect = lower value): 0.997 | normalized growth (S. cerevisiae deletion strains, locus YJR066W, strain TOR1, stronger effect = lower value): 0.903 | normalized growth (S. cerevisiae deletion strains, locus YKL048C, strain ELM1, stronger effect = lower value): 0.949 | normalized growth (S. cerevisiae deletion strains, locus YKL067W, strain YNK1, stronger effect = lower value): 0.978 | normalized growth (S. cerevisiae deletion strains, locus YKL101W, strain HSL1, stronger effect = lower value): 0.957 | normalized growth (S. cerevisiae deletion strains, locus YKL193C, strain SDS22, stronger effect = lower value): 0.955 | normalized growth (S. cerevisiae deletion strains, locus YKL203C, strain TOR2, stronger effect = lower value): 1.06 | normalized growth (S. cerevisiae deletion strains, locus YLR113W, strain HOG1, stronger effect = lower value): 0.762 (active) | normalized growth (S. cerevisiae deletion strains, locus YLR133W, strain CKI1, stronger effect = lower value): 0.934 | normalized growth (S. cerevisiae deletion strains, locus YLR403W, strain SFP1, stronger effect = lower value): 1.02 | normalized growth (S. cerevisiae deletion strains, locus YML070W, strain DAK1, stronger effect = lower value): 0.933 | normalized growth (S. cerevisiae deletion strains, locus YMR001C, strain CDC5, stronger effect = lower value): 0.975 | normalized growth (S. cerevisiae deletion strains, locus YMR205C, strain PFK2 (second series), stronger effect = lower value): 0.947 | normalized growth (S. cerevisiae deletion strains, locus YMR277W, strain FCP1, stronger effect = lower value): 0.952 | normalized growth (S. cerevisiae deletion strains, locus YNL006W, strain LST8, stronger effect = lower value): 0.937 | normalized growth (S. cerevisiae deletion strains, locus YNL020C, strain ARK1, stronger effect = lower value): 0.945 | normalized growth (S. cerevisiae deletion strains, locus YNL161W, strain CBK1, stronger effect = lower value): 0.971 | normalized growth (S. cerevisiae deletion strains, locus YNL183C, strain NPR1, stronger effect = lower value): 0.871 | normalized growth (S. cerevisiae deletion strains, locus YNL207W, strain RIO2, stronger effect = lower value): 0.963 | normalized growth (S. cerevisiae deletion strains, locus YNL222W, strain SSU72, stronger effect = lower value): 0.977 | normalized growth (S. cerevisiae deletion strains, locus YNL307C, strain MCK1 (second series), stronger effect = lower value): 0.941 | normalized growth (S. cerevisiae deletion strains, locus YOL078W, strain AVO1, stronger effect = lower value): 0.961 | normalized growth (S. cerevisiae deletion strains, locus YOL136C, strain PFK27, stronger effect = lower value): 0.956 | normalized growth (S. cerevisiae deletion strains, locus YOR061W, strain CKA2, stronger effect = lower value): 0.99 | normalized growth (S. cerevisiae deletion strains, locus YOR119C, strain RIO1, stronger effect = lower value): 0.981 | normalized growth (S. cerevisiae deletion strains, locus YOR231W, strain MKK1, stronger effect = lower value): 0.87 | normalized growth (S. cerevisiae deletion strains, locus YOR329C, strain SCD5, stronger effect = lower value): 0.969 | normalized growth (S. cerevisiae deletion strains, locus YPL031C, strain PHO85, stronger effect = lower value): 0.991 | normalized growth (S. cerevisiae deletion strains, locus YPL153C, strain RAD53, stronger effect = lower value): 0.987 | normalized growth (S. cerevisiae deletion strains, locus YPL204W, strain HRR25, stronger effect = lower value): 0.976 | normalized growth (S. cerevisiae deletion strains, locus YPL209C, strain IPL1, stronger effect = lower value): 0.952 | normalized growth (S. cerevisiae deletion strains, locus YPL256C, strain CLN2, stronger effect = lower value): 0.781 (active) | normalized growth (S. cerevisiae deletion strains, locus YPR025C, strain CCL1, stronger effect = lower value): 0.985 | normalized growth (S. cerevisiae deletion strains, locus YPR106W, strain ISR1, stronger effect = lower value): 0.934 | normalized growth (S. cerevisiae deletion strains, locus YPR111W, strain DBF20, stronger effect = lower value): 0.946 | normalized growth (S. cerevisiae deletion strains, strain NNK1, stronger effect = lower value): 0.93 | normalized growth (S. cerevisiae deletion strains, strain TSCII, stronger effect = lower value): 0.974

O=C(CN1CCOCC1)Nc1cc(C(F)(F)F)cc(C(F)(F)F)c1
normalized growth (S. cerevisiae deletion strains, locus YAL013W, strain DEP1, stronger effect = lower value): 0.999 | normalized growth (S. cerevisiae deletion strains, locus YBR229C, strain ROT2, stronger effect = lower value): 1.01 | normalized growth (S. cerevisiae deletion strains, locus YCL061C, strain MRC1, stronger effect = lower value): 1.01 | normalized growth [1]: 1 | normalized growth (S. cerevisiae deletion strains, locus YDL134C, strain PPH21, stronger effect = lower value): 0.995 | normalized growth (S. cerevisiae deletion strains, locus YDR150W, strain NUM1, stronger effect = lower value): 1 | normalized growth (S. cerevisiae deletion strains, locus YEL061C, strain CIN8, stronger effect = lower value): 1.01 | normalized growth (S. cerevisiae deletion strains, locus YGR078C, strain PAC10, stronger effect = lower value): 1.01 | normalized growth [2]: 1.02 | normalized growth (S. cerevisiae deletion strains, locus YHR087W, strain rtc3, stronger effect = lower value): 0.995 | normalized growth (S. cerevisiae deletion strains, locus YJR043C, strain POL32, stronger effect = lower value): 0.974 | normalized growth (S. cerevisiae deletion strains, locus YJR075W, strain HOC1, stronger effect = lower value): 0.986 | normalized growth (S. cerevisiae deletion strains, locus YLR039C, strain RIC1, stronger effect = lower value): 1.06 | normalized growth (S. cerevisiae deletion strains, locus YLR058C, strain SHM2 (second series), stronger effect = lower value): 1 | normalized growth (S. cerevisiae deletion strains, locus YLR085C, strain ARP6, stronger effect = lower value): 0.988 | normalized growth (S. cerevisiae deletion strains, locus YLR262C, strain YPT6, stronger effect = lower value): 1.05 | normalized growth (S. cerevisiae deletion strains, locus YML094W, strain GIM5, stronger effect = lower value): 0.996 | normalized growth (S. cerevisiae deletion strains, locus YMR219W, strain ESC1, stronger effect = lower value): 1.01 | normalized growth (S. cerevisiae deletion strains, locus YMR263W, strain SAP30, stronger effect = lower value): 0.986 | normalized growth (S. cerevisiae deletion strains, locus YMR307W, strain GAS1, stronger effect = lower value): 1.01 | normalized growth (S. cerevisiae deletion strains, locus YNL128W, strain TEP1, stronger effect = lower value): 0.993 | normalized growth (S. cerevisiae deletion strains, locus YNL153C, strain GIM3, stronger effect = lower value): 0.99 | normalized growth (S. cerevisiae deletion strains, locus YNL298W, strain CLA4 (second series), stronger effect = lower value): 0.992 | normalized growth (S. cerevisiae deletion strains, locus YNL322C, strain KRE1, stronger effect = lower value): 1 | normalized growth (S. cerevisiae deletion strains, locus YNR030W, strain Alg12, stronger effect = lower value): 0.994 | normalized growth (S. cerevisiae deletion strains, locus YPL055C, strain LGE1, stronger effect = lower value): 0.972 | normalized growth (S. cerevisiae deletion strains, locus YPL241C, strain CIN2, stronger effect = lower value): 1.07 | normalized growth (S. cerevisiae deletion strains, locus YPR135W, strain CTF4, stronger effect = lower value): 1.02 | normalized growth (S. cerevisiae strains, strain wild type, stronger effect = lower value): 0.999
